# Data: PubChem BioAssay AID1851 (National Center for Advancing Translational Sciences (NCATS), 2009)
# Screen size: about 16,000 compounds; about 5,700 (36%) were called active. Roughly 24% stayed inconclusive and do not appear here. This is one part of the list. A number with no mark means an inactive call. The call rests on the fitted dose curve; in most records, active means well fitted curve in the direction sought with a large enough effect; inconclusive means small, poorly fitted or top-dose-only effect, or effect the other way; inactive means no such curve, though single readings can be large or run the other way.
# Biological target: Cytochrome P450 1A2 (Homo sapiens) (UniProt P05177)
# Sequence (P05177 whole entry, looked up): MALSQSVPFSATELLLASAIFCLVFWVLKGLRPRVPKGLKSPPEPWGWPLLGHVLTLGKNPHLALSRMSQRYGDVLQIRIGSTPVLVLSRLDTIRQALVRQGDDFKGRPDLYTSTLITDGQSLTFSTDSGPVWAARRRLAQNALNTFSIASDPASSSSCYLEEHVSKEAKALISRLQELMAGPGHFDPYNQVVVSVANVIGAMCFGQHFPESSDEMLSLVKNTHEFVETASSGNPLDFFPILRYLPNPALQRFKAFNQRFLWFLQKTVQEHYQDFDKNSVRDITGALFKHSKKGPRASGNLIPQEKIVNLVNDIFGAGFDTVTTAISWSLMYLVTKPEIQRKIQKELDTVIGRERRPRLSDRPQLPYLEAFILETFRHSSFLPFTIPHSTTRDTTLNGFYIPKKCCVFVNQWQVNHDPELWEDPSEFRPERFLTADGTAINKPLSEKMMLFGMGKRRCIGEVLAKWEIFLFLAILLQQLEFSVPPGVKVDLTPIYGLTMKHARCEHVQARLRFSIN
# Experiment: Cytochrome panel assay with activity outcomes
# Details: recombinant CYP, pro-luciferin dealkylation, luminescence, p450-cyp1a2; series mostly up to 57.1 µM
# On the % scale 0 is the no-effect control and ±100 the full control effect.
Structure (SMILES),AC50,"activity, negative = inhibition"
O=S(=O)(Nc1ccc(Cc2ccncc2)cc1)c1ccc(Br)cc1,0.0447 µM (active),–
CN(C)CC[C@H](c1ccc(Br)cc1)c1ccccn1,inactive,–
COc1ccc(CNc2ccnc(-c3ccccc3OC)n2)c(OC)c1,5.01 µM (active),–
COC(=O)[C@@H]1CC[C@H](C)[C@@H](c2ccc(C)cc2)N1C(=O)c1ccc(/C=N\OC[C@@H](O)COCc2ccco2)cc1,–,-1.66% [at 11.4 µM]
Cc1cc(N)n(-c2ccc3ccccc3c2)n1,2 µM (active),–
CCOC(=O)C(CC)(CC)C(=O)/C=C/c1ccc(Br)cc1,2.51 µM (active),–
OC[C@@H]1O[C@@H](N2CCN([C@@H]3O[C@@H](CO)[C@@H](O)[C@H](O)[C@H]3O)CC2)[C@@H](O)[C@H](O)[C@H]1O,–,-9.68% [at 2.29 µM]
COc1ccc(C(C)(C)C)cc1NC(=O)c1cncc(Br)c1,1 µM (active),–
CCCN1C(=O)C2(/C(=C(\O)c3ccc4c(c3)OCCO4)C(=O)C(=O)N2CCCOC)c2ccccc21 (centres undefined),inactive,–
CC(C)c1ccc(CNc2cc(N3CCCC3)ccc2[N+](=O)[O-])cc1,3.16 µM (active),–
O=C(NC[C@@H](O)CO)c1c(I)c(C(=O)NC[C@@H](O)CO)c(I)c(N(CCO)C(=O)CO)c1I,inactive,–
CC(=O)NCCc1c(Cc2ccccc2)[nH]c2ccccc12,12.6 µM (active),–
C/C(=N\NC(=O)c1cccc(F)c1)c1ccc(Br)s1,0.631 µM (active),–
CCSc1ccc2c(c1)N(CCCN1CCN(C)CC1)c1ccccc1S2,0.316 µM (active),–
COc1ccc(C(=O)N2CCC3(CCN(Cc4ccccc4OC)CC3)CC2)cc1,inactive,–
COc1cc(C)cc(OC)c1/C=C\C(=O)O,–,-6.92% [at 11.4 µM]
CC(=O)N[C@@H](C(=O)O)C(C)(C)SN=O,inactive,–
N#CCSc1ncnc2c1cnn2CCO,15.8 µM (active),–
CO/N=C(\C(=O)N[C@@H]1C(=O)N2C(C(=O)[O-])=C(C[N+]3(C)CCCC3)CS[C@@H]12)c1csc(N)n1,inactive,–
NC[C@@H]1O[C@H](C23CC4CC(CC(C4)C2)C3)Cc2c1ccc(O)c2O,inactive,–
Cc1cnc(CNc2ncncc2-c2ccccc2C)cn1,25.1 µM (active),–
C[C@@H]1O[C@H]2C3=C(C(=O)[C@H]4O[C@@H]4[C@H]3O)[C@@H]1[C@@H]1[C@@H](C)OC=C3[C@H](O)[C@H]4O[C@@H]4/C(=N\OCc4ccccc4)[C@]312,–,-0.558% [at 11.4 µM]
CCCSc1nc(SCC(=O)NCc2ccccc2)c2c3c(sc2n1)COC(C)(CC)C3 (centres undefined),inactive,–
CN(CCO)c1cc(Sc2nc3ccccc3s2)c2nonc2c1[N+](=O)[O-],14.1 µM (active),–
Cc1ccc(OCCCOc2cccc3cccnc23)cc1C,2.82 µM (active),–
O=C(Cn1ccnc1[N+](=O)[O-])NCCO,inactive,–
COc1cccc(NC(=O)c2cc(-c3cccnc3)nc3c(Cl)cccc23)c1,8.91 µM (active),–
O=C1CC(c2cccs2)c2cc3c(cc2N1)OCO3 (centres undefined),0.631 µM (active),–
CCCCC(=O)Nc1sc2c(c1C(=O)OCC)CCC(C=O)=C2Cl,2.51 µM (active),–
